These results are taken from PubChem BioAssay AID1508601 (ICCB-Longwood Screening Facility, Harvard Medical School, 2020).

Each structure is given as a SMILES string. “And” between values parts separate entries of the source, which are not always exact repeats. Identical values can stand only once. Hit rate of the full screen: of about 5,700 compounds, about 85 (1%) were called active. Cut-off read from the data, not from the text of the source: active = p53-positive nuclei above about 36% (passing the limit was not always enough); inactive = the rest. The list comes from a sample in which actives are over-represented; it also holds similar structures and randomly drawn compounds. More than one record can exist for a structure, and the calls need not agree.

The nature of experiment [1]: nuclear p53 accumulation, HPV+ cells – imaging, p53-positive nuclei imaging, 24 h, 48 h (AID 1508601). Conditions: 24/48 h.
The target in experiment [2] is Cellular tumor antigen p53 (Homo sapiens) (UniProt P04637). The description is as above. Conditions: 24/48 h, stronger effect = higher value.
Where [3] appears, read: measured here: cell number at 24 h, Library stock concentration: 10 mM.
Setting [4] is: measured here: cell number at 24 h, concentration not given here.
The mark [5] stands for this setting: measured here: cell number at 48 h, Library stock concentration: 10 mM.
[6] abbreviates: measured here: cell number at 48 h, concentration not given here.
Where [7] appears, read: Library stock concentration: 10 mM.
[8] abbreviates: measured here: p53 positive nuclei at 24 h, Library stock concentration: 10 mM.
[9] abbreviates: measured here: p53 positive nuclei at 24 h, concentration not given here.
Where [10] appears, read: measured here: cell number at 24 h, Library stock concentration: 3.33 mM.
The mark [11] stands for this setting: measured here: cell number at 48 h, Library stock concentration: 3.33 mM.
The mark [12] stands for this setting: Library stock concentration: 3.33 mM.
Where [13] appears, read: measured here: p53 positive nuclei at 24 h, Library stock concentration: 3.33 mM.

Chain of Cellular tumor antigen p53 (Homo sapiens) (P04637 whole entry, looked up): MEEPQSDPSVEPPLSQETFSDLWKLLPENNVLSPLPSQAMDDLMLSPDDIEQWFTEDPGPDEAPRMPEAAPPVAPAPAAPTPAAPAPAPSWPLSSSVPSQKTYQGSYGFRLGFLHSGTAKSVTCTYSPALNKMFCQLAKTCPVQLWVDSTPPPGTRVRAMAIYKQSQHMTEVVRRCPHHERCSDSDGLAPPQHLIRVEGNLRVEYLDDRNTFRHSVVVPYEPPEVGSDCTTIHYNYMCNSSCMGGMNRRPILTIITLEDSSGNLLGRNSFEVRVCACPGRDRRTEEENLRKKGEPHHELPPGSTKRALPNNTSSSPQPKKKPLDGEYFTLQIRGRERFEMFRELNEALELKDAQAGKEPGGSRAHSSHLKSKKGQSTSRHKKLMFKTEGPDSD

For `CC[n+]1c(-c2ccccc2)c2cc(N)ccc2c2ccc(N)cc21`, the nuclei count, normalised in experiment [1] (measured here: cell number at 24 h, Library stock concentration: 500 nM) was determined as 102%; in experiment [1] (measured here: cell number at 24 h, Library stock concentration: 1.5 uM), 108%; in experiment [1] (measured here: cell number at 24 h, Library stock concentration: 4.6 uM), 106%; in experiment [1] (measured here: cell number at 24 h, Library stock concentration: 13.7 uM), 111%; in experiment [1] (measured here: cell number at 24 h, Library stock concentration: 41 uM), 111%; in experiment [1] (measured here: cell number at 24 h, Library stock concentration: 123 uM), 102%. For the same molecule, the nuclei count, normalised in experiment [1] (measured here: cell number at 24 h, Library stock concentration: 370 uM) amounted to 117%; in experiment [1] (measured here: cell number at 24 h, Library stock concentration: 1.111 mM) it was 107%; in experiment [1] (measured here: cell number at 24 h, Library stock concentration: 3.333 mM), 105%; in experiment [1] (setting [3]), 83.1%; in experiment [1] (setting [4]) it was 104%; in experiment [1] (measured here: cell number at 48 h, Library stock concentration: 500 nM) it was 104%. Also, the nuclei count, normalised is 109% in experiment [1] (measured here: cell number at 48 h, Library stock concentration: 1.5 uM); 106% in experiment [1] (measured here: cell number at 48 h, Library stock concentration: 4.6 uM); 109% in experiment [1] (measured here: cell number at 48 h, Library stock concentration: 13.7 uM); 109% in experiment [1] (measured here: cell number at 48 h, Library stock concentration: 41 uM); 99.5% in experiment [1] (measured here: cell number at 48 h, Library stock concentration: 123 uM); 104% in experiment [1] (measured here: cell number at 48 h, Library stock concentration: 370 uM). Further, the nuclei count, normalised in experiment [1] (measured here: cell number at 48 h, Library stock concentration: 1.111 mM) came out at 99.7%; in experiment [1] (measured here: cell number at 48 h, Library stock concentration: 3.333 mM) it was 98.5%; in experiment [1] (setting [5]) it was 75.3%; in experiment [1] (setting [6]) it was 97.4%. Besides, the p53-positive nuclei, normalised was 0.0282% (inactive) in experiment [2] (Library stock concentration: 500 nM); 0.101% (inactive) in experiment [2] (Library stock concentration: 1.5 uM); -0.0128% (inactive) in experiment [2] (Library stock concentration: 4.6 uM); -0.0168% (inactive) in experiment [2] (Library stock concentration: 13.7 uM); 0.329% (inactive) in experiment [2] (Library stock concentration: 41 uM); 3.12% (inactive) in experiment [2] (Library stock concentration: 123 uM). In addition, the p53-positive nuclei, normalised is 7.73% (inactive) in experiment [2] (Library stock concentration: 370 uM); 12.2% (inactive) in experiment [2] (Library stock concentration: 1.111 mM); 19.5% (inactive) in experiment [2] (Library stock concentration: 3.333 mM); 103% (active) in experiment [2] (setting [7]); 34.3% (inactive) in experiment [2] (concentration not given here); 0.0668% in experiment [2] (measured here: p53 positive nuclei at 24 h, Library stock concentration: 500 nM). For the same molecule, the p53-positive nuclei, normalised is 0.166% in experiment [2] (measured here: p53 positive nuclei at 24 h, Library stock concentration: 1.5 uM); -0.00293% in experiment [2] (measured here: p53 positive nuclei at 24 h, Library stock concentration: 4.6 uM); -0.0711% in experiment [2] (measured here: p53 positive nuclei at 24 h, Library stock concentration: 13.7 uM); 0.21% in experiment [2] (measured here: p53 positive nuclei at 24 h, Library stock concentration: 41 uM); 1.53% in experiment [2] (measured here: p53 positive nuclei at 24 h, Library stock concentration: 123 uM); 4.81% in experiment [2] (measured here: p53 positive nuclei at 24 h, Library stock concentration: 370 uM). Moreover, the p53-positive nuclei, normalised in experiment [2] (measured here: p53 positive nuclei at 24 h, Library stock concentration: 1.111 mM) stood at 11.9%; in experiment [2] (measured here: p53 positive nuclei at 24 h, Library stock concentration: 3.333 mM), 38.2%; in experiment [2] (setting [8]), 127%; in experiment [2] (setting [9]), 45.3%.
Turning to `CCCCC/C=C\C/C=C\C/C=C\C/C=C\CCCC(=O)N[C@H](C)COP(=O)(O)O`, the nuclei count, normalised came out at 107% in experiment [1] (setting [4]) and 103% in experiment [1] (setting [6]). The p53-positive nuclei, normalised was 0.124% (inactive) in experiment [2] (concentration not given here) and -0.0345% in experiment [2] (setting [9]).
As for `N#CC(OC1OC(COC2OC(CO)C(O)C(O)C2O)C(O)C(O)C1O)c1ccccc1` (centres undefined), the nuclei count, normalised in experiment [1] (setting [10]) was 95.4%; in experiment [1] (setting [11]), 89.1%. The p53-positive nuclei, normalised is 0.141% (inactive) in experiment [2] (setting [12]) and -0.0206% in experiment [2] (setting [13]).
The corresponding values for `Cc1ccc(-n2nccn2)c(C(=O)N2CCN(c3nc4cc(Cl)ccc4o3)CCC2C)c1` (centres undefined) are 71.4%, 76.4%, 0.0905% (inactive) and -0.163%.
As to `c1cc(N2CCNCC2)c2cnccc2c1`, the nuclei count, normalised is 95.9% in experiment [1] (setting [4]) and 98.3% in experiment [1] (setting [6]). Also, the p53-positive nuclei, normalised in experiment [2] (concentration not given here) was -0.118% (inactive); in experiment [2] (setting [9]), -0.041%.
Taken in the same sequence, the figures for `CN(C)C(=S)SSC(=S)N(C)C` were 35.4%, 24.2%, 90.3% (active) and 108%.
For the molecule `Cc1sc2c(c1C)C(c1ccc(Cl)cc1)=NC(CC(=O)OC(C)(C)C)c1nnc(C)n1-2` (centres undefined), the nuclei count, normalised in experiment [1] (measured here: cell number at 24 h, Library stock concentration: 80 uM) is 101% and 128% and 116%; in experiment [1] (measured here: cell number at 24 h, Library stock concentration: 400 uM), 109% and 128% and 117%; in experiment [1] (measured here: cell number at 24 h, Library stock concentration: 2 mM), 107% and 132% and 120%; in experiment [1] (setting [10]), 128%; in experiment [1] (setting [3]), 99.7% and 123% and 119%; in experiment [1] (measured here: cell number at 48 h, Library stock concentration: 80 uM), 95.3% and 134% and 114%. Further, the nuclei count, normalised in experiment [1] (measured here: cell number at 48 h, Library stock concentration: 400 uM) was 97.6% and 128% and 112%; in experiment [1] (measured here: cell number at 48 h, Library stock concentration: 2 mM), 109% and 132% and 118%; in experiment [1] (setting [11]), 124%; in experiment [1] (setting [5]) it was 99.9% and 124% and 117%. For the same molecule, the p53-positive nuclei, normalised in experiment [2] (Library stock concentration: 80 uM) was 0.233% (inactive) and -0.29% (inactive) and -0.79% (inactive); in experiment [2] (Library stock concentration: 400 uM), -0.238% (inactive) and -0.0882% (inactive) and -0.721% (inactive); in experiment [2] (Library stock concentration: 2 mM), 3.93% (inactive) and 0.629% (inactive) and -0.825% (inactive); in experiment [2] (setting [12]), 7.2% (inactive); in experiment [2] (setting [7]) it was 26.8% (active) and 8.08% (inactive) and -0.599% (inactive); in experiment [2] (measured here: p53 positive nuclei at 24 h, Library stock concentration: 80 uM), 0.0692% and 0.858% and -0.21%. The p53-positive nuclei, normalised in experiment [2] (measured here: p53 positive nuclei at 24 h, Library stock concentration: 400 uM) is 0.159% and 1.07% and -0.0728%; in experiment [2] (measured here: p53 positive nuclei at 24 h, Library stock concentration: 2 mM), 12.9% and 4.45% and -0.21%; in experiment [2] (setting [13]), 15.6%; in experiment [2] (setting [8]), 54.1% and 21.9% and 0.0629%.
As to `Cc1sc2c(c1C)C(c1ccc(Cl)cc1)=NC(CC(N)=O)c1nnc(C)n1-2` (centres undefined), the nuclei count, normalised is 103% in experiment [1] (measured here: cell number at 24 h, Library stock concentration: 46 uM); 99.7% in experiment [1] (measured here: cell number at 24 h, Library stock concentration: 278 uM); 85.4% in experiment [1] (measured here: cell number at 24 h, Library stock concentration: 1.67 mM); 123% in experiment [1] (setting [10]); 90.1% in experiment [1] (setting [3]); 106% in experiment [1] (measured here: cell number at 48 h, Library stock concentration: 46 uM). Besides, the nuclei count, normalised came out at 102% in experiment [1] (measured here: cell number at 48 h, Library stock concentration: 278 uM); 87.7% in experiment [1] (measured here: cell number at 48 h, Library stock concentration: 1.67 mM); 122% in experiment [1] (setting [11]); 84.3% in experiment [1] (setting [5]). In addition, the p53-positive nuclei, normalised in experiment [2] (Library stock concentration: 46 uM) is -0.111% (inactive); in experiment [2] (Library stock concentration: 278 uM) it was 0.158% (inactive); in experiment [2] (Library stock concentration: 1.67 mM), 12.8% (inactive); in experiment [2] (setting [12]), 3.31% (inactive); in experiment [2] (setting [7]), 25.8% (inactive); in experiment [2] (measured here: p53 positive nuclei at 24 h, Library stock concentration: 46 uM), -0.0163%. The p53-positive nuclei, normalised amounted to 0.11% in experiment [2] (measured here: p53 positive nuclei at 24 h, Library stock concentration: 278 uM); 27% in experiment [2] (measured here: p53 positive nuclei at 24 h, Library stock concentration: 1.67 mM); 12.7% in experiment [2] (setting [13]); 46.3% in experiment [2] (setting [8]).
